Most compounds without a hit are left out; they make up all but 9.2% or so of the library.
FLuc counter = counter-screen for miR-21 project: firefly luciferase inhibitors or activators; P08659; purified FLuc, Km substrates, luminescence inhibition; actives 6.9% (n = 360,000); Potency, µM (series often up to 57.5 µM), most hits filed as inhibitors; also: nearly all actives have a fitted effect of over 55% in size
Target sequence (P08659 whole entry, looked up): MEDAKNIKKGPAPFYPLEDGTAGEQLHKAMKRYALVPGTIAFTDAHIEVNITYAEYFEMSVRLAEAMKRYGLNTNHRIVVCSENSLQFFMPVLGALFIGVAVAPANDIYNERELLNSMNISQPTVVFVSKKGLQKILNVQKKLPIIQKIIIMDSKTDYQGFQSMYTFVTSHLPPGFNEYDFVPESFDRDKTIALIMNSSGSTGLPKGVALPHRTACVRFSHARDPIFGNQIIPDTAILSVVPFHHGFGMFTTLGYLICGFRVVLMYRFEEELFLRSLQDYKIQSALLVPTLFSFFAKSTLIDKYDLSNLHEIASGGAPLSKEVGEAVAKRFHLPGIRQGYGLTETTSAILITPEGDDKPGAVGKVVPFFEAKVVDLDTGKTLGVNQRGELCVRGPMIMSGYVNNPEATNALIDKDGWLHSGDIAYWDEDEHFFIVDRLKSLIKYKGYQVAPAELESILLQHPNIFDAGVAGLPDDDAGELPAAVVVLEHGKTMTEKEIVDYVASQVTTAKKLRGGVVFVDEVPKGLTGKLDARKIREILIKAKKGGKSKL
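Purified P. pyralis luciferase, 10 nM final, with Km-level 10 uM D-luciferin and 10 uM ATP in 50 mM Tris acetate pH 7.5, 10 mM Mg acetate, 0.01% Tween-20, 0.05% BSA; 6-point qHTS titration about 60 µM downward; luminescence read.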
ELG1 repair inh = ELG1-dependent DNA repair inhibition; AID 504467; actives 2.3% (n = 330,000); HEK293T ELG1-luciferase reporter, luminescence, 16 h; DNA damage induced by 5-fluorouridine; Potency, µM (series often up to 46.1 µM), hits mostly inhibitors; also: nearly all actives have a fitted effect of over 55% in size
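Cells (2,000 per well) received 5-fluorouridine plus test compound or DMSO and were incubated 16 hr at 37 °C, 5% CO2. Luciferase activity was read by luminescence 30 min after ONE-Glo addition; signal suppression marked inhibition of damage-induced ELG1 function.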
ELG1 genotoxic = genotoxicity induction in ELG1-luciferase HEK293T cells; actives 1.3% (n = 330,000); Potency, µM (titrated, usually from 46 µM), usual class: activators; HEK293T ELG1-luciferase reporter, luminescence, 16 h; also: nearly all actives have a fitted effect of over 60% in size
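ELG1-luciferase HEK293T cells, 2,000/well; compound pinned in; 16 hr, 37 °C, 5% CO2; ONE-Glo, 30 min RT; luminescence on CCD imager.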
NPC1 prom act = activates the NPC1 promoter; Huh7 NPC1 promoter luciferase reporter, 24 h; Potency, µM (doses to about 9.22 µM), most hits filed as activators; actives 2.4% (n = 320,000); AID 485313; also: nearly all actives have a fitted effect of over 60% in size
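Huh7 cells stably carrying NPC1 promoter–luciferase, plated in Opti-MEM with 10% FBS for 2 h, were exposed to compound in DMSO for 24 h at 37 °C; luciferase reagent was added for 10 min and luminescence read.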
SMN2 splice up = increases expression of the SMN2 splice variant | HEK293 SMN2-luciferase splicing reporter, luminescence, 30-36 h | Potency, µM (doses to about 46.1 µM), actives largely listed as activators | actives 2.8% (n = 210,000); also: nearly all actives have a fitted effect of over 55% in size
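HEK293 cells carry an SMN2 minigene-luciferase reporter in which exon 7 inclusion puts luciferase in frame. Cells were seeded at 2000 cells/well, attached for 10-12 hours, then exposed to compounds for 30-36 hours at 37C before ONE-Glo luminescence.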
Rab9 prom act = activators of Rab9 promoter; Huh7 Rab9 promoter-luciferase reporter, luminescence, 24 h; Potency, µM (highest dose often 9.22 µM), actives largely listed as activators; actives 2.8% (n = 320,000); also: nearly all actives have a fitted effect of over 60% in size
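Measured in stably transfected Huh7 cells bearing a Rab9 promoter–luciferase construct: 24 h compound treatment at 37 °C, followed by luminescence detection.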
Hits are given with their value; . = inactive; ? = inconclusive; / = no result given; ! = a repeat was not active; [ ] = dose if it differs, or a comment. Calls follow the shape of the dose curve; as a rule, active = well fitted curve in the direction sought with a large enough effect; inconclusive = small, poorly fitted or top-dose-only effect, or another doubt; inactive = no such curve, though single readings can be large; an effect the other way counts as inactive or inconclusive.

SMILES	FLuc counter	ELG1 repair inh	ELG1 genotoxic	NPC1 prom act	SMN2 splice up	Rab9 prom act
C/C(=N\NS(=O)(=O)c1ccc([N+](=O)[O-])cc1)c1ccc2c(c1)OCO2	.	.	.	.	/	.
O=C(CSc1cn(Cc2ccccc2)c2ccccc12)N1CCOCC1	23.9µM	?	18.4µM	?	12.6µM	.
CN(C)c1nc(OCCNC(=O)Nc2ccc(Cl)cc2)nc(N(C)C)n1	.	7.3µM	.	.	.	.
COc1cc(OC)cc(C(=O)NCC(=O)OCc2nc3ccccc3s2)c1	9.53µM	?	?	.	/	?
Cc1ccccc1N=Nc1ccc(O)c2ncccc12	.	?	12µM	.	.	.
CCOC(=O)Cc1csc(NC(=O)c2cc(C)cc(C)c2)n1	.	.	.	.	.	.
CN(C)C(CNC(=O)c1ccc(C2SCCS2)cc1)c1ccccc1 (stereo not given)	16.9µM	?	.	.	/	.
COc1ccc(Nc2oc(COc3cccc(C)c3)nc2C#N)cc1	5.36µM	?	16.4µM	?	.	?
CC(=O)Oc1ccc(Cl)cc1/C=C/c1ccc2ccccc2n1	5.4µM	?	.	3.2µM	14µM	?
Cc1nn(-c2ccccn2)c2c1-c1nc(N)ncc1CC2	10.7µM	?	.	3.55µM	?	3.16µM
CC/C(=N\NC(=O)c1cc(C2CC2)[nH]n1)c1ccccc1	13µM	?	?	3.5µM	/	?
O=C(Nc1ccccc1)N1CC[C@@]2(CCCN(C(=O)c3ccco3)C2)C1	/	/	/	/	.	/
COc1cc(OC)c(C(=O)Nc2ccc3ccccc3c2)cc1OC	4.8µM	?	?	?	/	2.5µM
Nc1nc2ccc(C(=O)Nc3ccc(N4CCOCC4)cc3)cc2s1	/	.	.	/	/	/
CC1=C(c2ccc(C(C)C)cc2)S(=O)(=O)N=C1N1CCC(C(=O)NCc2ccc(C)o2)CC1	.	/	/	/	/	/
C=CS(=O)(=O)c1ccc(Oc2ccc(S(=O)(=O)C=C)cc2)cc1	.	2.6µM	.	.	.	.
CCC(=O)Nc1nc2ccc3sc(C)nc3c2s1	6.7µM	.	?	?	.	?
COc1ccccc1-c1cc(C(=O)N2CCN(c3ccc(F)cc3)CC2)no1	.	?	.	.	.	.
COc1ccccc1N(CC(=O)Nc1ccccc1C(F)(F)F)S(=O)(=O)c1cccs1	/	.	.	/	/	/
Cc1nc(NC(=O)c2ccc(Br)s2)sc1C(=O)N(C)C	7.6µM	?	9.2µM	3.2µM	11µM	3.5µM
O=C(NCc1ccccn1)c1ccc(CNS(=O)(=O)c2cccc(Cl)c2)cc1	.	.	.	.	?	.
Clc1ccc(-c2nc3ccccc3[nH]2)cn1	19µM	?	.	?	/	?
CC(=O)c1cccc(NC(=O)CCn2c(=O)oc3ccccc32)c1	.	.	.	.	/	.
C=CCn1c(SCC(=O)Nc2ccc(N3CCOCC3)cc2)nnc1-c1ccncc1	?	.	.	.	/	.
CC1C=CCC2C(=O)N(c3cccc(C(=O)N4CCN(c5ccc(F)cc5)CC4)c3)C(=O)C12 (stereo not given)	12µM	?	?	2.82µM	?	3.16µM
SMILES	FLuc counter	ELG1 repair inh	ELG1 genotoxic	NPC1 prom act	SMN2 splice up	Rab9 prom act
O=C(Nc1nnc(SCC(=O)N2CCOCC2)s1)c1ccccc1	2.69µM	?	?	.	14.1µM	?
COc1ccccc1C(=O)NNC(=O)c1cccc(C)c1	12µM	?	?	?	/	?
Cc1cc([N+](=O)[O-])ccc1NC(=O)/C=C/c1cccs1	?	.	.	?	16µM	?
O=C(c1ccccc1-c1nc2ccccc2[nH]1)N1CCCCC1	.	.	.	.	.	.
O=C(NCCCl)c1ccc(OCc2ccccc2)cc1Cl	?	?	.	?	13µM	1.6µM
O=C(N/N=C/c1ccc[nH]1)c1ccccc1O	9.53µM	?	?	.	/	?
COc1ccc(-c2cc(C(=O)NNC(=O)c3csc(N4CCOCC4)n3)c3ccccc3n2)cc1OC	9.53µM	?	.	.	/	.
COC(=O)c1ccc(NC(=S)NNC(=O)c2ccccc2)cc1	24µM	.	.	.	/	.
O=C(Nc1ccc(F)c(Cl)c1)NC1CC1	.	.	.	.	/	.
CC(=O)Nc1ccc(/C=N/NC(=O)c2cc3ccccc3nc2C)cc1	.	?	.	.	.	.
CCOC(=O)N1CCN(C(=O)CSCC(=O)Nc2nc(-c3ccc4c(c3)OCO4)cs2)CC1	?	?	.	?	/	?
CC(/C=N/NC(=O)NC1CCCCC1)=C\c1ccccc1	?	.	.	.	.	.
CCOC(=O)c1cc2ccc3ccccc3c2oc1=O	.	.	.	.	/	.
O=C(C#Cc1ccccc1)Nc1ccccc1F	1.9µM	?	.	?	/	?
O=C(Cc1c[nH]c2ccccc12)NC1(C(=O)NC2CCCC2)CCCCC1	.	.	.	.	.	.
CCCCN(C(=O)CCC(=O)Nc1cc(C)on1)C(C(=O)NC1CCCC1)c1ccc(OCC)cc1 (stereo not given)	.	.	.	.	/	.
COc1ccc(/C=N/NC(=S)Nc2cc(S(=O)(=O)N3CCOCC3)ccc2N2CCOCC2)cc1O	?	7.31µM	.	.	.	.
Cc1cc(C)[n+]2[nH]c(N)c(N=Nc3ccccc3)c2n1	15µM	?	.	.	/	.
c1ccc(-c2csc(-c3ccncc3)n2)cc1	15.1µM	?	.	.	.	.
Cc1cccc(-n2ncc3c(N4CCCC4)ncnc32)c1	0.95µM	?	?	0.5µM	1.6µM	0.63µM
O=C(/C=C/c1ccccc1)c1cc(Br)ccc(=O)c1O	.	?	.	.	.	.
CCOc1ccccc1NC(=O)CN1C(=O)COc2ccc(S(=O)(=O)N3CCCCCC3)cc21	.	/	/	/	/	/
O=C(c1cccs1)N1CCc2ccccc21	27µM	?	?	?	14µM	?
Cc1cc2c(cc1C)N(CC(=O)N1CCCC1)C(=O)CC(c1ccccc1)=N2	13.5µM	?	?	.	.	.
Cn1c(N=NC(=O)c2ccccc2)c(O)c2ccccc21	0.85µM	?	?	0.71µM	1.3µM	0.56µM
CCN(CC)CC(=O)Nc1ccc2c(c1)N(C(=O)CN(CC)CC)c1ccccc1CC2	.	.	.	.	.	.
